In the supplement of paper PMC10849652:
Targets with a hit are over-represented here; the source holds about 8,800 in all. About 0.5% of all pairs of compound and target were hits.

Legend:
Test in all cases: log2 fold change, soluble protein after heating vs DMSO (PISA); higher = thermal stabilisation; K562 lysate, 10 uM; active = over 0.2 and 3.5 SD of the protein, either way, in both replicates (recomputed)
alvocidib = compound: CN1CC[C@H](c2c(O)cc(O)c3c(=O)cc(-c4ccccc4Cl)oc23)[C@H](O)C1 [alvocidib]
Procedure, shortened: (§1)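 A 30 min treatment with 10 μM compound was applied to crude K562 extract at 1 mg/mL protein in PBS pH 7.4 with 1 mM MgCl2. Heating for 3 min spanned 48°C-58°C, after which aliquots were pooled, adjusted to 0.5% NP-40 at 4°C and spun at 21,000xg for 90 min. TMTpro 16plex LC-MS/MS of the supernatant, with channel sums equalised, gave values recorded as log-two fold change in thermal stability against solvent controls, from duplicates.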

Tubastatin A = compound: CN1CCc2c(c3ccccc3n2Cc2ccc(C(=O)NO)cc2)C1 [Tubastatin A]
Procedure, shortened: as §1

[1] = compound: CNC(=O)C1=CC=CC=C1NC2=NC(=NC=C2Cl)NC3=C(C=C(C=C3)N4CCOCC4)OC
Procedure, shortened: as §1

defactinib = compound: CNC(=O)c1ccc(Nc2ncc(C(F)(F)F)c(NCc3nccnc3N(C)S(C)(=O)=O)n2)cc1 [defactinib]
Procedure, shortened: as §1

[2] = compound: CNc1nc(-c2ccc3c(N)n[nH]c3c2)cc(N2C[C@@H](C(=O)NC3CCCCC3)CC[C@H]2C)n1
Procedure, shortened: as §1

encorafenib = compound: COC(=O)N[C@@H](C)CNc1nccc(-c2cn(C(C)C)nc2-c2cc(Cl)cc(NS(C)(=O)=O)c2F)n1 [encorafenib]
Procedure, shortened: as §1

[3] = compound: COC(=O)[C@H](CCSC)NC(=O)C1=C(C=C(C=C1)NC[C@H](CS)N)C2=CC=CC=C2
Procedure, shortened: as §1

alisertib = compound: COc1cc(Nc2ncc3c(n2)-c2ccc(Cl)cc2C(c2c(F)cccc2OC)=NC3)ccc1C(=O)O [alisertib]
Procedure, shortened: as §1

[4] = compound: COc1cc2nc(-c3cc(F)ccc3O)nc(N[C@@H]3CNC[C@H]3C(C)(C)O)c2cc1OC
Procedure, shortened: as §1

gefitinib = compound: COc1cc2ncnc(Nc3ccc(F)c(Cl)c3)c2cc1OCCCN1CCOCC1 [gefitinib]
Procedure, shortened: as §1

lapatinib = compound: CS(=O)(=O)CCNCc1ccc(-c2ccc3ncnc(Nc4ccc(OCc5cccc(F)c5)c(Cl)c4)c3c2)o1 [lapatinib]
Procedure, shortened: as §1

pictilisib = compound: CS(=O)(=O)N1CCN(Cc2cc3nc(-c4cccc5[nH]ncc45)nc(N4CCOCC4)c3s2)CC1 [pictilisib]
Procedure, shortened: as §1

crizotinib = compound: C[C@@H](Oc1cc(-c2cnn(C3CCNCC3)c2)cnc1N)c1c(Cl)ccc(F)c1Cl [crizotinib]
Procedure, shortened: as §1

[5] = compound: C[C@H](C1=CC=C(C=C1)C(=O)NC2=C3C=CNC3=NC=C2)N
Procedure, shortened: as §1

duvelisib = compound: C[C@H](Nc1ncnc2nc[nH]c12)c1cc2cccc(Cl)c2c(=O)n1-c1ccccc1 [duvelisib]
Procedure, shortened: as §1

gandotinib = compound: Cc1cc(Nc2cc(CN3CCOCC3)c3nc(C)c(Cc4ccc(Cl)cc4F)n3n2)n[nH]1 [gandotinib]
Procedure, shortened: as §1

tozasertib = compound: Cc1cc(Nc2cc(N3CCN(C)CC3)nc(Sc3ccc(NC(=O)C4CC4)cc3)n2)n[nH]1 [tozasertib]
Procedure, shortened: as §1

doramapimod = compound: Cc1ccc(-n2nc(C(C)(C)C)cc2NC(=O)Nc2ccc(OCCN3CCOCC3)c3ccccc23)cc1 [doramapimod]
Procedure, shortened: as §1

bafetinib = compound: Cc1ccc(NC(=O)c2ccc(CN3CC[C@H](N(C)C)C3)c(C(F)(F)F)c2)cc1Nc1nccc(-c2cncnc2)n1 [bafetinib]
Procedure, shortened: as §1

[6] = compound: Cc1cccc(CC(=O)N2CCc3c2ccc(-c2cn(C)c4ncnc(N)c24)c3F)n1
Procedure, shortened: as §1

Measured: log2 fold change

CUL1 (UniProt Q13616)
inactive: alvocidib -0.008 | Tubastatin A 0.008 | [1] 0.001 | defactinib -0.019 | [2] 0.013 | encorafenib 0 | [3] -0.042 | alisertib -0.01 | [4] 0.011 | gefitinib -0.038 | lapatinib -0.007 | pictilisib 0.004 | crizotinib 0.014 | [5] -0.007 | duvelisib 0.015 | gandotinib 0.03 | tozasertib -0.001 | doramapimod 0.01 | bafetinib 0.03 | [6] -0.002

CORO7 isoform 3 (UniProt P57737)
inactive: alvocidib 0.023 | Tubastatin A -0.087 | [1] -0.008 | defactinib 0.028 | [2] 0.007 | encorafenib -0.008 | [3] 0.114 | alisertib 0.007 | [4] -0.069 | gefitinib -0.047 | lapatinib 0.009 | pictilisib -0.016 | crizotinib -0.063 | [5] 0.06 | duvelisib 0.004 | gandotinib -0.119 | tozasertib 0.005 | doramapimod 0.013 | bafetinib 0.001 | [6] -0.067

CHEK1 (UniProt O14757)
Sequence of UniProt O14757 (O14757 whole entry, looked up): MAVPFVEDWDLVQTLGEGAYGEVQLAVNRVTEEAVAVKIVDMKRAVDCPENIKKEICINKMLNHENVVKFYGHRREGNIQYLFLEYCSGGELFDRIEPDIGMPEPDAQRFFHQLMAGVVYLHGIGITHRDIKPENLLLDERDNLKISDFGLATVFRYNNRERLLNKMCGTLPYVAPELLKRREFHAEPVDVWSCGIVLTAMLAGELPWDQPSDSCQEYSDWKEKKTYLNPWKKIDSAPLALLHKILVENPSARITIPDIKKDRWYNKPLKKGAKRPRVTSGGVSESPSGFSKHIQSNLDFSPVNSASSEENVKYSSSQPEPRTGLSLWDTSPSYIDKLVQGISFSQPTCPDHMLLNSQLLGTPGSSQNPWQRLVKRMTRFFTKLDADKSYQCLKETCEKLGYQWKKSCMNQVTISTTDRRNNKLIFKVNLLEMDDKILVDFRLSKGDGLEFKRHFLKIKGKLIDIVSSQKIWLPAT
inactive: alvocidib 0.01 | Tubastatin A 0.072 | [1] -0.063 | defactinib -0.021 | [2] -0.002 | encorafenib 0.002 | [3] -0.008 | alisertib 0.008 | [4] -0.178 | gefitinib 0.013 | lapatinib -0.008 | pictilisib -0.003 | crizotinib -0.021 | [5] 0.174 | duvelisib -0.009 | gandotinib -0.014 | tozasertib 0.017 | doramapimod 0.04 | bafetinib -0.025 | [6] 0.015

COASY isoform 2 (UniProt Q13057)
Sequence of UniProt Q13057 (Q13057 whole entry, looked up): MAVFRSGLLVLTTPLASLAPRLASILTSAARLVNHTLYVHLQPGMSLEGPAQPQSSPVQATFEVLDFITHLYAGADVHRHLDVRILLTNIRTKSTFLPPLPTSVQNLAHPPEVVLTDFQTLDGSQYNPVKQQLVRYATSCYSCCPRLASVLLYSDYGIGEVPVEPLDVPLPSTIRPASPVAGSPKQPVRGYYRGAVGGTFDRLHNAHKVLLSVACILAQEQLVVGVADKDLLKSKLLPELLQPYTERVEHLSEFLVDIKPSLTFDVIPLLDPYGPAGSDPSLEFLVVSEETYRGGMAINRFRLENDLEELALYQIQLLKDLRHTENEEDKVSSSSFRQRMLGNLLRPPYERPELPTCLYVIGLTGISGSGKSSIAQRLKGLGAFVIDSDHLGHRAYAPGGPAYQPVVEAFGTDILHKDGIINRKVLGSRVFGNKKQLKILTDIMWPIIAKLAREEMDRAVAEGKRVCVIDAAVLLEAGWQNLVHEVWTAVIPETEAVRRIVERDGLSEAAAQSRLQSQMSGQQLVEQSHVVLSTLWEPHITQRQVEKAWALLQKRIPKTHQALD
inactive: alvocidib 0.015 | Tubastatin A -0.124 | [1] -0.003 | defactinib 0.064 | [2] -0.023 | encorafenib -0.012 | [3] 0.032 | alisertib 0.023 | [4] -0.025 | gefitinib -0.005 | lapatinib -0.01 | pictilisib 0.021 | crizotinib -0.084 | [5] -0.072 | duvelisib 0.004 | gandotinib 0.009 | tozasertib -0.022 | doramapimod -0.007 | bafetinib -0.043 | [6] 0.029

CMTM3 (UniProt Q96MX0)
Sequence of UniProt Q96MX0 (Q96MX0 whole entry, looked up): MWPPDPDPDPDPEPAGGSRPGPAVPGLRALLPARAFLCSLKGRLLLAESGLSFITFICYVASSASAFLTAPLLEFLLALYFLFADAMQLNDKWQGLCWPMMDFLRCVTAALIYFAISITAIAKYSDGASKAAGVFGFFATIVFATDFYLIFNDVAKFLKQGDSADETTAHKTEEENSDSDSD
inactive: alvocidib -0.007 | Tubastatin A -0.231 | [1] 0.04 | defactinib -0.022 | [2] 0.061 | encorafenib -0.011 | [3] 0.064 | alisertib -0.099 | [4] -0.036 | gefitinib -0.123 | lapatinib -0.027 | pictilisib 0.029 | crizotinib -0.069 | [5] 0.023 | duvelisib -0.052 | gandotinib 0.016 | tozasertib 0.042 | doramapimod 0.025 | bafetinib -0.057 | [6] -0.059

DLGAP5 (UniProt Q15398)
inactive: alvocidib -0.007 | Tubastatin A -0.021 | [1] 0.01 | defactinib 0.004 | [2] -0.004 | encorafenib 0.024 | [3] 0 | alisertib -0.016 | [4] -0.02 | gefitinib -0.001 | lapatinib 0.02 | pictilisib 0 | crizotinib -0.016 | [5] -0.029 | duvelisib -0.005 | gandotinib 0.049 | tozasertib -0.014 | doramapimod 0.001 | bafetinib -0.008 | [6] 0.04

COL6A5 (UniProt A8TX70)
inactive: alvocidib -0.544 | Tubastatin A 0.029 | [1] -0.048 | defactinib -0.111 | [2] 0.256 | encorafenib -0.088 | [3] 0.1 | alisertib -0.038 | [4] 0.07 | gefitinib -0.034 | lapatinib -0.07 | pictilisib -0.035 | crizotinib -0.197 | duvelisib 0.013 | gandotinib 0.295 | tozasertib -0.099 | doramapimod 0.053 | bafetinib -0.13
active: [5] -0.966 | [6] 0.486

CSNK2B (UniProt P67870)
Sequence of UniProt P67870 (P67870 whole entry, looked up): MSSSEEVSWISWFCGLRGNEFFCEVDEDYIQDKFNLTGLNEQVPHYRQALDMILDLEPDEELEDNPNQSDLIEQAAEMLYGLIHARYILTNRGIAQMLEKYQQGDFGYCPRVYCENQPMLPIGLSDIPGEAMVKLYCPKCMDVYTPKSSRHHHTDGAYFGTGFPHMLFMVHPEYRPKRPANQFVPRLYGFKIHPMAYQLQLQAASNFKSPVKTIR
inactive: alvocidib -0.005 | Tubastatin A -0.012 | defactinib 0.025 | [2] 0.053 | encorafenib -0.026 | [3] -0.006 | alisertib -0.054 | [4] 0.052 | gefitinib -0.022 | lapatinib -0.052 | pictilisib 0.023 | crizotinib -0.073 | [5] 0.027 | duvelisib -0.053 | gandotinib 0.016 | tozasertib 0.004 | doramapimod 0.022 | bafetinib 0.064 | [6] -0.05
active: [1] 0.324

DCP2 (UniProt Q8IU60)
inactive: alvocidib 0.023 | Tubastatin A -0.195 | [1] -0.013 | defactinib -0.045 | [2] 0 | encorafenib 0 | [3] -0.117 | alisertib -0.02 | [4] 0 | gefitinib 0.041 | lapatinib -0.027 | pictilisib 0.011 | crizotinib 0.038 | [5] 0.021 | duvelisib -0.011 | gandotinib -0.148 | tozasertib 0.018 | doramapimod 0.01 | bafetinib -0.062 | [6] -0.041

CSNK1E (UniProt P49674)
Sequence of UniProt P49674 (P49674 whole entry, looked up): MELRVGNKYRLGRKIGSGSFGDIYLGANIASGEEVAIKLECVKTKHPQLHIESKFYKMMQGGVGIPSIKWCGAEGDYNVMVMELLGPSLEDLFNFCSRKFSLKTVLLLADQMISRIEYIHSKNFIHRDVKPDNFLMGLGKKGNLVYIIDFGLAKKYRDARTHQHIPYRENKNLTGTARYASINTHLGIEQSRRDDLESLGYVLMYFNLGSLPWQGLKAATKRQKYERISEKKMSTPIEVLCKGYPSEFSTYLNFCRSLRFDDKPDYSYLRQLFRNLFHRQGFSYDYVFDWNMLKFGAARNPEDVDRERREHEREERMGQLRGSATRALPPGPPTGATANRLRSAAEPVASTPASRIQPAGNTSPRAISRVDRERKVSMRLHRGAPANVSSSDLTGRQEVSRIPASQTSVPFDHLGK
inactive: alvocidib 0.021 | Tubastatin A -0.159 | [1] 0.129 | defactinib -0.017 | [2] 0.093 | encorafenib -0.032 | [3] 0.028 | alisertib -0.034 | [4] 0.048 | gefitinib 0.012 | lapatinib -0.026 | pictilisib 0.103 | crizotinib 0.004 | [5] 0.135 | duvelisib -0.016 | gandotinib -0.134 | tozasertib -0.065 | doramapimod 0.003 | bafetinib -0.024 | [6] -0.061

CKAP2 (UniProt Q8WWK9)
Sequence of UniProt Q8WWK9 (Q8WWK9 whole entry, looked up): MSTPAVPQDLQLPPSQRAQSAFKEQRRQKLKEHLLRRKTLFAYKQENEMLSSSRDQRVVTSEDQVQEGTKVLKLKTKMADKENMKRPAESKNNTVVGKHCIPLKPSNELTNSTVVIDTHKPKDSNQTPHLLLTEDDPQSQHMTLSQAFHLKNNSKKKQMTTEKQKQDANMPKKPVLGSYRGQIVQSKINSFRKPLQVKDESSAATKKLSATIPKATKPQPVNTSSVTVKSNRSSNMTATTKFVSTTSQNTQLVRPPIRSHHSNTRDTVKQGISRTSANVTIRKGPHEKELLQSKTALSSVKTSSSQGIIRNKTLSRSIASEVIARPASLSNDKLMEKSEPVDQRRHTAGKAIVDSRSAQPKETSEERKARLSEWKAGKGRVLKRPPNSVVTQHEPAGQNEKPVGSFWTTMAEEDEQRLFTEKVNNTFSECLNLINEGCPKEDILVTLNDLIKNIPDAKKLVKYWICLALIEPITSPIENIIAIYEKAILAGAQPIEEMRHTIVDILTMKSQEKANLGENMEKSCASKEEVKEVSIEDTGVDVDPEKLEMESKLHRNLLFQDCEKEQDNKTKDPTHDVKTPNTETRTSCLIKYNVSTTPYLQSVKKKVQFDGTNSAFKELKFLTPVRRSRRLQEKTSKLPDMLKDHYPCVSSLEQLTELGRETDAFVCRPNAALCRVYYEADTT
inactive: alvocidib -0.059 | Tubastatin A -0.009 | [1] 0.071 | defactinib -0.075 | [2] 0.028 | encorafenib 0.097 | [3] -0.092 | alisertib -0.044 | [4] 0.049 | gefitinib 0.06 | lapatinib -0.004 | pictilisib -0.02 | crizotinib -0.027 | [5] 0.064 | duvelisib 0.016 | gandotinib 0.016 | tozasertib 0.034 | doramapimod -0.001 | bafetinib 0.019 | [6] -0.009

COG3 (UniProt Q96JB2)
Sequence of UniProt Q96JB2 (Q96JB2 whole entry, looked up): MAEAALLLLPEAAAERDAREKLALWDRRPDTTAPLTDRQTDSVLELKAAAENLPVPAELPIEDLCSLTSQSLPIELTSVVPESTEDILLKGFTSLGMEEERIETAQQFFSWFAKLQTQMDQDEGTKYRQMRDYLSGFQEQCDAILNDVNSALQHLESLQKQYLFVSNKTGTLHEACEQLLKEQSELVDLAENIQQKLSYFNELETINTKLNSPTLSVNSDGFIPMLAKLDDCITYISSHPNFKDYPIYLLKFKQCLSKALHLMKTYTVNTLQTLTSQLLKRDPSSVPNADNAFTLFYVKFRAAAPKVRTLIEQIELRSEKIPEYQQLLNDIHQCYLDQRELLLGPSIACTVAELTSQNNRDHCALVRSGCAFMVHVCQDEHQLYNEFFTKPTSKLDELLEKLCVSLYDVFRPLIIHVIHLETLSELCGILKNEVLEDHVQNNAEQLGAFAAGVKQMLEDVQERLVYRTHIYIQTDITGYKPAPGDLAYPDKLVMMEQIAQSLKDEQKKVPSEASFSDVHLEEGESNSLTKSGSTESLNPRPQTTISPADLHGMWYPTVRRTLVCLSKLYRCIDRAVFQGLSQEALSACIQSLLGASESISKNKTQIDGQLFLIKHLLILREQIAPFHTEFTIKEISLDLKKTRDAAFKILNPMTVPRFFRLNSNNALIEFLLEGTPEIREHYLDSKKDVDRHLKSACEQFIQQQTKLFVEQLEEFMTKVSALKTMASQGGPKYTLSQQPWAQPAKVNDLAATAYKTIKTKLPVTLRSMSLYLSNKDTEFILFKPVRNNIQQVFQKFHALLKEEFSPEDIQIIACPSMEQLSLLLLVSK
inactive: alvocidib -0.023 | Tubastatin A -0.09 | [1] 0.042 | defactinib -0.016 | [2] -0.041 | encorafenib -0.013 | [3] -0.045 | alisertib 0.032 | [4] -0.018 | gefitinib -0.026 | lapatinib -0.036 | pictilisib -0.054 | crizotinib -0.062 | [5] -0.036 | duvelisib 0.006 | gandotinib -0.064 | tozasertib 0.015 | doramapimod 0.03 | bafetinib 0.003 | [6] 0.093

CORO1A (UniProt P31146)
Sequence of UniProt P31146 (P31146 whole entry, looked up): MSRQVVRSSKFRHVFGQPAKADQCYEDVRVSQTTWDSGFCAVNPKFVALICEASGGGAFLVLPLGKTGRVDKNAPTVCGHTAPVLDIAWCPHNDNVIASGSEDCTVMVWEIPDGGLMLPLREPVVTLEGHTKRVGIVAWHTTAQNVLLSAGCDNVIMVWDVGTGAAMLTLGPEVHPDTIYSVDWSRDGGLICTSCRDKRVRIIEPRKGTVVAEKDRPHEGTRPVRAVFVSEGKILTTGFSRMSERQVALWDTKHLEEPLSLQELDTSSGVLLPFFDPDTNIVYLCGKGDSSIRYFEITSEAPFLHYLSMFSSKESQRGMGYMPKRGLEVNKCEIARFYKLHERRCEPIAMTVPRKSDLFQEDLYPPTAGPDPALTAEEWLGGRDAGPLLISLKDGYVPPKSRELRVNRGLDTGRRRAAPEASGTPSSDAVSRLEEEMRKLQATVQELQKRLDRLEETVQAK
inactive: alvocidib 0 | Tubastatin A -0.02 | [1] 0.013 | defactinib -0.034 | [2] 0.037 | encorafenib -0.051 | [3] 0.144 | alisertib -0.018 | [4] -0.021 | gefitinib -0.037 | lapatinib -0.018 | pictilisib -0.058 | crizotinib -0.008 | [5] -0.069 | duvelisib 0.038 | gandotinib 0.037 | tozasertib 0.089 | doramapimod 0.009 | bafetinib -0.028 | [6] -0.001

DNAAF5 (UniProt Q86Y56)
inactive: alvocidib 0.024 | Tubastatin A -0.155 | [1] -0.011 | defactinib -0.009 | [2] -0.011 | encorafenib 0.073 | [3] 0.101 | alisertib 0.038 | [4] 0.012 | gefitinib -0.018 | lapatinib -0.03 | pictilisib -0.008 | crizotinib -0.104 | [5] 0.016 | duvelisib 0.021 | gandotinib -0.147 | tozasertib -0.055 | doramapimod 0.024 | bafetinib -0.066 | [6] 0.027

CNOT2 (UniProt Q9NZN8)
Sequence of UniProt Q9NZN8 (Q9NZN8 whole entry, looked up): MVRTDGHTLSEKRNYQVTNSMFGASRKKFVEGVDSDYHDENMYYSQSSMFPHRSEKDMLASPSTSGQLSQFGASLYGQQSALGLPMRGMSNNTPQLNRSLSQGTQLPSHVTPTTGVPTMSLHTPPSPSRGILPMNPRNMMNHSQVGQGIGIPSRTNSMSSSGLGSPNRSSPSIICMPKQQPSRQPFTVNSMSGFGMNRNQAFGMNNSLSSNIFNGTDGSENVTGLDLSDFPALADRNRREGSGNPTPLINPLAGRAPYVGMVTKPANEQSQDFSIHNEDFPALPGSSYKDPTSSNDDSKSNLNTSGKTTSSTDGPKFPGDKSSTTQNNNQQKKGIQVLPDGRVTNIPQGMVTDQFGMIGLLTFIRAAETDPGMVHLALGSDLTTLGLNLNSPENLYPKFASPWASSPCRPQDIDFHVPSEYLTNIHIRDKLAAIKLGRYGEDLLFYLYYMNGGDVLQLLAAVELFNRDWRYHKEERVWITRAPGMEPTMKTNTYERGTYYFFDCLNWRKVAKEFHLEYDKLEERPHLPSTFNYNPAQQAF
inactive: alvocidib -0.003 | Tubastatin A -0.046 | [1] -0.002 | defactinib 0.001 | [2] -0.027 | encorafenib -0.002 | [3] 0.013 | alisertib -0.025 | [4] 0.008 | gefitinib 0.011 | lapatinib -0.027 | pictilisib -0.014 | crizotinib -0.023 | [5] 0.111 | duvelisib -0.008 | gandotinib -0.093 | tozasertib 0.001 | doramapimod -0.01 | bafetinib 0.024 | [6] -0.005

DHCR7 (UniProt Q9UBM7)
Sequence of UniProt Q9UBM7 (Q9UBM7 whole entry, looked up): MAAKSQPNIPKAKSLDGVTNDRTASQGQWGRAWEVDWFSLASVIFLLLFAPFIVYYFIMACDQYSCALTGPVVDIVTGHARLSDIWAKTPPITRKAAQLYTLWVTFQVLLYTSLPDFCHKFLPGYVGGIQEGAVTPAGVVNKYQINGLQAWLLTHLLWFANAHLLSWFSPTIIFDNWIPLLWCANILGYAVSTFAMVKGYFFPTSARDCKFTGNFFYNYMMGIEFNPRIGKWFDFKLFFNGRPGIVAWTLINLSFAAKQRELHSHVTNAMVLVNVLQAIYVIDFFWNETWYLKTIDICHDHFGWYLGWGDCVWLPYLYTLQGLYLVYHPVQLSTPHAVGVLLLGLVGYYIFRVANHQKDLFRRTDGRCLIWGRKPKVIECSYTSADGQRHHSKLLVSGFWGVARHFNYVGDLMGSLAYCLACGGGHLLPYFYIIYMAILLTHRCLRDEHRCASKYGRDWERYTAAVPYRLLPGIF
active: gandotinib -0.215
inactive: alvocidib -0.008 | Tubastatin A -0.038 | [1] -0.008 | defactinib 0.016 | [2] -0.031 | encorafenib 0.019 | [3] 0.037 | alisertib 0.029 | [4] -0.008 | gefitinib -0.035 | lapatinib -0.092 | pictilisib -0.039 | crizotinib -0.103 | [5] -0.024 | duvelisib 0.067 | tozasertib -0.01 | doramapimod 0.002 | bafetinib 0.024 | [6] 0.013
